# Measurements: PubChem BioAssay (NCI)
# “And” between values parts separate entries of the source, which are not always exact repeats. Identical values can stand only once. About 83,000 compounds went through this panel and 20% of them were active in at least one assay; those are over-represented in the sample as a whole.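 Note: values are percent growth. 100 is the growth of untreated cells, values between 100 and 0 indicate rising inhibition; between -100 and 0 indicates cell death.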 Unmarked numbers belong to inactive results. The source made the active and inactive calls. The calls were made as follows: active = growth percent below 10; inactive = the rest. Starred links: 1 amine or outer side, 2 acyl side, 3 side chain; linkers in the order of their positions; H or OH if unused. Positions of bridges follow the written chain, without caps; N, C: chain ends. Non-standard residues stand in square brackets, D forms with d. Residues, ends and D or L forms follow the SMILES beside them. Chains are numbered I, II in the order given. Actinocin(9to1) = Cc1c2oc3c(C)ccc(C(=O)[*:1])c3nc-2c(C(=O)[*:2])c(N)c1=O; aThr = C[C@H](O)[C@H](N)C(=O)O; NMeV = CN[C@H](C(=O)O)C(C)C; Sar = CNCC(=O)O
# Key:
# Assay in all cases: NCI-60 one-dose screen, 48 h (100 = growth as untreated, 0 = no growth, -100 = all killed)
# [1] = test system: SW-620 colon
# [2] = test system: MCF7 breast
# [3] = test system: HCT-116 colon
# [4] = test system: HCC-2998 colon
structure (smiles),measurement,setting,value
"Cc1c2oc3c(C)ccc(C(=O)N[C@@H]4C(=O)N[C@H](C(C)C)C(=O)N5CCC[C@H]5C(=O)N(C)CC(=O)N(C)[C@@H](C(C)C)C(=O)O[C@H]4C)c3nc-2c(C(=O)N[C@@H]2C(=O)N[C@H](C(C)C)C(=O)N3CCC[C@H]3C(=O)N(C)CC(=O)N(C)[C@@H](C(C)C)C(=O)O[C@H]2C)c(N)c1=O (I: [aThr][dV]P[Sar][NMeV] / II: [aThr][dV]P[Sar][NMeV]; ester I:1-I:C, II:1-II:C; linker I:N-II:N via Actinocin(9to1))",growth,[1]; 0.0025 µM,32.8%
same,growth,[2]; 0.0025 µM,12.2%
same,growth,[3]; 0.0025 µM,16%
same,growth,[4]; 0.0025 µM,15.2%
O=c1[nH]cc(F)c(=O)[nH]1,growth,[1]; 25 µM,50.1%
same,growth,[1]; 50 µM,43.4%
same,growth,[2]; 25 µM,11.5%
same,growth,[2]; 50 µM,18.2%
same,growth,[3]; 25 µM,17.8%
same,growth,[3]; 50 µM,28.3%
same,growth,[4]; 25 µM,-17.8% (active)
same,growth,[4]; 50 µM,35.7%
COc1ccc2c(C)cc(N/N=C/c3sccc3C)nc2c1,growth,[2]; 100 µM,-73.1% (active) and -100% (active)
Cc1ccc2nc(N/N=C/c3ccc(C)s3)cc(C)c2c1,growth,[2]; 100 µM,-94% (active) and -100% (active)
